# Assay outcomes from PubChem BioAssay.
# The list is not random: actives were taken first. Their share in the collection is about 10%.
# BAZ2B inh: inhibitors of human BAZ2B bromodomain; hit rate 4.4% among 360,000; Potency, µM (doses to about 114 µM), for the others: at the top dose activity change, negative = inhibition, usual class: inhibitors; AlphaScreen BAZ2B-H3K14Ac peptide displacement; further: on the % scale 0 is the no-effect control and ±100 the full control effect; nearly all actives have a fitted effect of over 60% in size
#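 BAZ2B (50 nM) with biotin-H3(5-23)K14Ac peptide (50 nM) in PBS pH 7.4, 0.01% Tween-20, preformed 30 min, then compound 30 min at room temperature; top concentration 110uM. AlphaScreen streptavidin donor/nickel chelate acceptor beads (10 ug/mL final), 20 min dark, signal read.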
# GLS inh: blocks human kidney-isoform glutaminase activity; Potency, µM (doses to about 45.5 µM), for inactives: at the highest dose activity change, negative = inhibition, hits mostly inhibitors; GLS enzymatic activity, qHTS titration; AID 624170; O94925; hit rate 0.21% among 410,000; further: on the % scale 0 is the no-effect control and ±100 the full control effect
#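 Assay buffer: 45 mM KH2PO4 pH 8.2, 0.02% Tween-20. hKGA acts on L-glutamine (1 mM solution added); product glutamate is reported by an oxidase/peroxidase Amplex Red coupling, with fluorescence taken at baseline and 30 min.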
# JMJD2A Tudor: JMJD2A Tudor domain (human) inhibition; hit rate 4.4% among 390,000; AID 504339; AlphaScreen JMJD2A-Tudor / H3K4me3 peptide binding; Potency, µM (doses to about 114 µM), for the others: at the top dose activity change, negative = inhibition, actives largely listed as inhibitors; further: on the % scale 0 is the no-effect control and ±100 the full control effect; nearly all actives have a fitted effect of over 50% in size
# Target sequence (O75164 whole entry, looked up, the tested form may be a part): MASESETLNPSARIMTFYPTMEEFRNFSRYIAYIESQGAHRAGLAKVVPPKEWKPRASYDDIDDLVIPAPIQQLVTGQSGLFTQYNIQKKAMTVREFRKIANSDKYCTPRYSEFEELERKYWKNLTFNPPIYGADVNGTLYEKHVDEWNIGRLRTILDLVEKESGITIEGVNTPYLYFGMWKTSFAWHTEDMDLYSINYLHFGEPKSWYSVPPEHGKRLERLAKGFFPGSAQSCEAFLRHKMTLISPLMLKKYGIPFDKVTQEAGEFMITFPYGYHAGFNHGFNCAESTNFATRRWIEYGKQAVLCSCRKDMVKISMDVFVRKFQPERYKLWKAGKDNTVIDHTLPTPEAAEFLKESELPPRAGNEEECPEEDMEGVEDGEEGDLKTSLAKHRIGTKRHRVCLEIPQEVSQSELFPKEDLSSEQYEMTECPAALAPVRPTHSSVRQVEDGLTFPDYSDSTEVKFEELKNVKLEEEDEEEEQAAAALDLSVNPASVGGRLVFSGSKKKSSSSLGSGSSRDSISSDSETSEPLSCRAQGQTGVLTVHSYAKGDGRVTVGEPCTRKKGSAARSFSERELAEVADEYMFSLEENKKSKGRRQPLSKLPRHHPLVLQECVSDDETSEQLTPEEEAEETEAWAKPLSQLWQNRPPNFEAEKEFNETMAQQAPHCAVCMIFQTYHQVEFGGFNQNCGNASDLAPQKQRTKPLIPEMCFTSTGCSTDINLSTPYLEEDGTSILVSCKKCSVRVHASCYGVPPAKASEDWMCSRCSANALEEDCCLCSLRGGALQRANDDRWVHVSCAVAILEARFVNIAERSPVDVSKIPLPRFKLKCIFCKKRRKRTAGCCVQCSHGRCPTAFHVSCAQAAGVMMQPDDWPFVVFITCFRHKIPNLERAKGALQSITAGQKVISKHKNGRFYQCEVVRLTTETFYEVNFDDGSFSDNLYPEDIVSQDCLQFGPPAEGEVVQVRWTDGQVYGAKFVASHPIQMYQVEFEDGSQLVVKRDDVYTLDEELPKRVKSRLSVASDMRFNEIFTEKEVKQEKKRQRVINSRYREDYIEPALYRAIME
# HP1b chromo inh: inhibitors of HP1-beta chromodomain binding to methylated histone tails; P83916; AlphaScreen HP1-beta / biotin-H3K9me3 peptide binding; Potency, µM (doses to about 114 µM), for inactives: at the top dose activity change, negative = inhibition, usual class: inhibitors; hit rate 0.56% among 390,000; AID 540317; further: nearly all actives have a fitted effect of over 70% in size
#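 HP1-beta protein (50 nM final) preincubated 30 min at room temperature with biotinylated H3(1-18)K9me3 peptide (50 nM) in PBS pH 7.4, 0.01% Tween-20, then compound added for 30 min. AlphaScreen streptavidin donor/nickel chelate acceptor beads (10 ug/mL final), 30 min dark, luminescence read.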
# G9a inh: inhibitors of human histone lysine methyltransferase G9a. G9a H3K9 monomethylation, AlphaScreen, 2 h. Potency, µM (top dose mostly 102 µM), inactives show at the top dose activity, negative = inhibition, usual class: inhibitors. hit rate 8.8% among 350,000; further: on the % scale 0 is the no-effect control and ±100 the full control effect; nearly all actives have a fitted effect of over 75% in size
#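 G9a (20 nM) was preincubated 15 min with compound, then reacted 2 h at room temperature with 500 nM biotin-H3K9 peptide and 20 µM SAM. Monomethyl-H3K9 detected by AlphaScreen using anti-H3K9me1 antibody.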
# Starred values were filed as active, the others as inactive; ? = inconclusive; · = no result given; [ ] = dose if it differs, or a comment. The call rests on the fitted dose curve; in most records, active means well fitted curve in the direction sought with a large enough effect; inconclusive means small, poorly fitted or top-dose-only effect, or another doubt; inactive means no such curve, though single readings can be large; an effect the other way counts as inactive or inconclusive. Potency means the concentration at half of the fitted maximal effect.
SMILES,BAZ2B inh,GLS inh,JMJD2A Tudor,HP1b chromo inh,G9a inh
CNc1cc([N+](=O)[O-])ccc1N/C=C/C(=O)c1cccs1,50µM*,2%,?,-7%,?
Cc1cccc(C2c3[nH]c4ccccc4c3CCN2C(=O)c2noc3c2CCCC3)n1 (configuration not stated),?,5%,?,-10%,?
CC(=O)N/N=C/c1cc(C)n(-c2ccc(Br)cc2)c1C,?,-4%,-24%,-2%,?
O=c1ccc(-c2ccc([N+](=O)[O-])cc2)nn1-c1ccccc1,0%,7%,-6%,21%,2%
CCOc1ccc(OCC)c(NC(=O)CCc2nc3cccnc3n2Cc2cccs2)c1,-15%,-4%,-21%,34%,-5%[59 µM]
O=S(=O)(NCc1cccnc1)c1ccc(Br)c2ccccc12,-2%,8%,-10%,17%[57 µM],13%
Cc1ccc(-c2nc(CCNC(=O)c3ccco3)cs2)cc1,5%,1%,-12%,3%,-21%
CCN(CC)Cc1c(C(=O)N/N=C/c2ccccn2)nnn1-c1nonc1N,11µM*,0%,?,41%,?
CCc1cc2c(=O)[nH]c(Cc3ccccc3)nc2s1,8%,0%,-17%,7%,?
CC(=O)Nc1cccc(C(=O)OCC(=O)Nc2c(C)nn(-c3ccccc3)c2C)c1,12%,-1%,-17%,16%,40µM*
Cc1cccnc1N(C(=O)Nc1ccccc1)C1=NCC(C)(C)S1,3%,17%,-27%,11%,56µM*
CC(C)CCn1c(N2CCCC2)nc2c1c(=O)[nH]c(=O)n2C,-30%,0%,-18%,11%,32%[59 µM]
C=CCn1c(Cc2nc3ccc(Cl)cc3[nH]2)n[nH]c1=S,?,-6%,?,6%,?
CC1C=CCC2C(=O)N(c3ccc(Cl)cc3O)C(=O)C12 (configuration not stated),8%,?,16µM*,?,9%[59 µM]
COc1ccccc1NC(=S)NCCc1c[nH]c2ccccc12,45µM*,?,?,8.9µM*,-7%[0.501 µM]
CC(=O)c1cccc(NC(=O)CCC2CCCC2)c1,-5%,11%,4%,43%,14%[12.7 µM]
Cn1c(SCc2c(F)cccc2Cl)nc2c(c1=O)SCC2,28µM*,1%,?,-27%,-26%[59 µM]
O=C(NCc1ccco1)c1cccs1,-9%,-7%,-9%,26%,40µM*
Clc1ccc(Nc2nc(C3CC3)cs2)cc1,-6%,23%,-34%,29%,40µM*
O=C(Cn1nc(Cc2ccncc2)c2ccccc2c1=O)Nc1cccc(C(F)(F)F)c1,-16%,-5%,-18%,68%,-2%[59 µM]
O=C1C2C3C=CC(C3)C2C(=O)N1/N=C/c1ccc(-c2ccccc2[N+](=O)[O-])o1 (configuration not stated),?,16%,?,-23%,-10%[59 µM]
c1ccc(Cc2nnc3sc(-c4cccnc4)nn23)cc1,9%,-2%,-21%,-20%,?
Cc1ccc2oc(=O)c3cnn(CC(=O)Nc4cc(-c5cccc(F)c5)no4)c3c2c1,-3%,-2%,-1%,45%,?
CCOC(=O)c1sc(NC(=O)COc2ccc3c(c2)OCO3)nc1C,-2%,-12%,1%,43%,40µM*
COC(=O)C1=C(C)Nc2[nH]c(=S)[nH]c(=O)c2C1c1ccc(O)cc1 (configuration not stated),-18%,13%,?,27%,8.9µM*
SMILES,BAZ2B inh,GLS inh,JMJD2A Tudor,HP1b chromo inh,G9a inh
O=C1COc2ccc(S(=O)(=O)N3CCN(c4cccc(Cl)c4)CC3)cc2N1,-4%,5%,5%,41%,·
Clc1ccc(-c2ccc(C=Nc3ccc(N4CCOCC4)cc3)o2)cc1,-29%,16%,-18%,12%,-48%[59 µM]
OCCN(Cc1ccccc1)CC1CC2C=CC1C2 (configuration not stated),?,14%,3.2µM*,-51%,14µM*
CC1(C(=O)NC(=S)N(CCC#N)c2ccccc2)CC1(Cl)Cl (configuration not stated),-37%,38%,?,-1%,28µM*
COc1ccc(C2(CNC(=O)C(=O)Nc3cccc(C(F)(F)F)c3)CCCC2)cc1OC,-21%,-5%,-27%,27%,-43%[59 µM]
COC(=O)[C@@]1(Cc2ccc(F)cc2)[C@H]2c3cc(C(=O)N(C)C)n(Cc4ccc(OC(F)(F)F)cc4)c3C[C@H]2CN1C(=O)c1ccccc1,-38%,·,·,·,50µM*
Cc1cc(N2C(=O)C(O)=C(C(=O)c3cccs3)C2c2ccccc2)no1 (configuration not stated),-9%,2%,?,6%,7%[59 µM]
CCN(CCCNC(=O)c1cc2cc3cc(C)ccc3nc2s1)c1cccc(C)c1,-30%,-2%,?,-4%[57 µM],-44%[59 µM]
OCc1ccccc1SSc1ccccc1CO,·,?,14µM*,?,·
O=C(NC1c2ccccc2-c2ccccc21)c1ccco1,9%,12%,56µM*,-14%,9%
C=CCOC(=O)C1=C(C)N=c2s/c(=C3\C(=O)N(CC(=O)O)c4ccccc43)c(=O)n2C1c1ccc(OC)cc1 (configuration not stated),?,22µM*,?,-19%,8.9µM*
Cc1ccc(C)n1-n1c(C)nc2sc(-c3ccccc3)cc2c1=O,?,-13%,?,-22%,14µM*
CC(C)OC(=O)c1c(NC(=O)Cn2cnc([N+](=O)[O-])n2)sc2c1CCCC2,-3%,-20%,-16%,-23%,16µM*
CC1=NN(c2ccccc2)C(=O)C1,-32%,-11%,-15%,25%,-59%[59 µM]
Cc1cc(C)n(-c2nnc(C)n2/N=C/c2ccco2)n1,10%,15%,-12%,24%,7%
COCCCNC(=O)c1cc(S(=O)(=O)N2CCC3(CC2)OCCO3)ccc1F,·,-7%,·,·,·
COc1ccccc1NCC(O)Cn1c2ccccc2c2ccccc21 (configuration not stated),40µM*,0%,40µM*,?,?
CCNC(=S)Nc1cc2oc3ccccc3c2cc1OC,26%,2%,?,10%,25µM*
CC[n+]1c(/C=C/C=C/N(C(C)=O)c2ccccc2)sc2cc(OC)ccc21,45µM*,3%,56µM*,?,?
O=c1c2ccccc2sn1-c1ccc(F)cc1,4.5µM*,10µM*,13µM*,7%,2%[0.501 µM]
CC(=O)C1=C(O)C(=O)N(c2ccc(F)cc2)C1c1ccc(C)cc1 (configuration not stated),-28%,0%,-16%,21%,0%[0.501 µM]
CCc1ccc(C(=O)COC(=O)C(NC(=O)C2CCC(C)CC2)C(C)C)cc1 (configuration not stated),-9%,3%,0%,41%,-1%[59 µM]
CCOC(=S)NC(=O)c1sc2ccccc2c1Cl,-28%[57.1 µM],12%,-23%,-17%,28%[0.501 µM]
